Bioassay records deposited in PubChem by National Center for Advancing Translational Sciences (NCATS).
Rows were chosen to be rich in hits. Some 12% of all compounds tested hit in one or more screens of this group.
HP1b chromo inh: HTS for Inhibitors of HP1-beta Chromodomain Interactions with Methylated Histone Tails; Chromobox protein homolog 1 (Homo sapiens), P83916; AlphaScreen HP1-beta / biotin-H3K9me3 peptide binding; Potency, µM (highest dose often 114 µM), for inactives: top-dose activity change, negative = inhibition, hits mostly inhibitors; actives 0.56% (n = 390,000); AID 540317, 2011; further: potency means the concentration at half of the fitted maximal effect; nearly all actives have a fitted effect of over 70% in size
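AlphaScreen: HP1-beta (50 nM) preformed 30 min with biotin-H3(1-18)K9me3 peptide (50 nM) in PBS pH 7.4, 0.01% Tween-20. Compound added for 30 min at RT, then streptavidin donor/nickel chelate acceptor beads (10 ug/mL) for 30 min.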
JMJD2A Tudor: qHTS Assay for Inhibitors of JMJD2A-Tudor Domain | AID 504339, 2011 | AlphaScreen JMJD2A-Tudor / H3K4me3 peptide binding | Potency, µM (highest dose often 114 µM), inactives show at the top dose activity change, negative = inhibition, hits mostly inhibitors | actives 4.4% (n = 390,000) | Lysine-specific demethylase 4A (Homo sapiens), O75164; further: potency means the concentration at half of the fitted maximal effect; on the % scale 0 is the no-effect control and ±100 the full control effect; nearly all actives have a fitted effect of over 50% in size
PLK1 PBD inh: qHTS for Inhibitors of PLK1-PDB (polo-like kinase 1 - polo-box domain): Primary Screen; Serine/threonine-protein kinase PLK1 (Homo sapiens), P53350; Plk1 PBD binding of FITC phosphopeptide, fluorescence polarization; Potency, µM, for the others: max response, negative = inhibition, most hits filed as inhibitors; actives 2.8% (n = 360,000); further: potency means the concentration at half of the fitted maximal effect; series mostly up to about 57 µM; on the % scale 0 is the no-effect control and ±100 the full control effect; nearly all actives have a fitted effect of over 65% in size
PI5P4Ka inh: qHTS for Inhibitors of phosphatidylinositol 5-phosphate 4-kinase (PI5P4K); Phosphatidylinositol 5-phosphate 4-kinase type-2 alpha (Homo sapiens), P48426; PI5P4Kalpha enzyme, ADP-Glo luminescence, 60 min; stronger effect = lower value; max response, %; actives 1.2% (n = 330,000); AID 652105, 2013; active means max response of -50% or lower; inconclusive means between -30% and -50%; inactive means -30% or higher; further: value at the top dose of about 77 µM; on the % scale 0 is the no-effect control and ±100 the full control effect
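Quantitative HTS of the MLSMR library against PI5P4Kalpha with substrate. ATP added last at 5 microM final; room temperature, 60 minutes. Remaining ATP depleted, ADP converted and read as luminescence.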
BAZ2B inh: qHTS Assay for Inhibitors of BAZ2B; Bromodomain adjacent to zinc finger domain protein 2B (Homo sapiens), Q9UIF8; AlphaScreen BAZ2B-H3K14Ac peptide displacement; Potency, µM (titrated, usually from 114 µM), for the others: at the top dose activity change, negative = inhibition, hits mostly inhibitors; actives 4.4% (n = 360,000); AID 504333, 2011; further: potency means the concentration at half of the fitted maximal effect; on the % scale 0 is the no-effect control and ±100 the full control effect; nearly all actives have a fitted effect of over 60% in size
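Multi-concentration screen (max 110 uM) measuring displacement of acetylated histone H3 peptide from BAZ2B by AlphaScreen, using 50 nM protein, 50 nM peptide and 10 ug/mL streptavidin donor plus Ni-chelate acceptor beads.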
G9a inh: qHTS Assay for Inhibitors of Histone Lysine Methyltransferase G9a; Histone-lysine N-methyltransferase EHMT2 (Homo sapiens), Q96KQ7; G9a H3K9 monomethylation, AlphaScreen, 2 h; Potency, µM (titrated, usually from 102 µM), for inactives: top-dose activity, negative = inhibition, usual class: inhibitors; actives 8.8% (n = 350,000); further: potency means the concentration at half of the fitted maximal effect; on the % scale 0 is the no-effect control and ±100 the full control effect; nearly all actives have a fitted effect of over 75% in size
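Step 1: enzyme (final 20 nM) with compound, 15 min RT. Step 2: substrate peptide 500 nM and SAM 20 uM, 2 h RT. Step 3: anti-H3K9me1 antibody and AlphaScreen beads, 10 min, then plate read.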
* hit, by the source's call; ? = inconclusive; . = no result shown; [ ] = remark or other dose. Unless noted, the call rests on the fitted dose curve; in most records, active means well fitted curve in the direction sought with a large enough effect; inconclusive means small, poorly fitted or top-dose-only effect, or another doubt; inactive means no such curve, though single readings can be large; an effect the other way counts as inactive or inconclusive.

SMILES | HP1b chromo inh | JMJD2A Tudor | PLK1 PBD inh | PI5P4Ka inh | BAZ2B inh | G9a inh
CCNC(=S)N1CCN(C(c2ccccc2)c2ccccc2)CC1 | 16% | -34% | -1% | . | -1% | -12%[59 µM]
CCOC(=O)C1=C(O)/C(=C\c2ccc(CNC(=O)C(=O)Nc3ccc(C)c(C)c3)o2)N=C1C | . | . | . | . | -39% | 45µM*
CCc1ccc(NC(=O)Cn2cnc3nc4c(cc3c2=O)CCCC4)cc1 | 30%[57 µM] | ? | . | . | 14% | 14%[59 µM]
CC(C)CCOc1ccc(Cl)cc1CN1CCOCC1 | 56% | 16%[11.4 µM] | 24µM* | 7 | 4% | 29%[12.7 µM]
Cc1ccc(Cn2c(C(C)Nc3nc(-c4ccc(Cl)cc4)cs3)nc3cc(C(=O)NCCCO)ccc32)cc1 (configuration not stated) | 6% | 79µM* | -9% | 1 | . | .
O=C(O)C(Cc1c[nH]c2ccccc12)NS(=O)(=O)c1ccc2ccccc2c1 (configuration not stated) | 31% | -10% | -15% | -19 | -4% | -12%
COc1ccccc1CNC(=O)CSc1cc(C)[nH]c(=O)n1 | -6% | -11% | . | . | -6% | 10%[59 µM]
CCOC(=O)c1ccc(S(=O)(=O)N2CCN(CC(O)COc3cccc(C(C)=O)c3)CC2)cc1 (configuration not stated) | -13% | 18µM* | 2% | -4 | 79µM* | -9%
CCN(CC)C(=O)c1[nH]cnc1C(=O)NCC(=O)OC(C)(C)C | 21% | -24% | -20% | -3 | 9% | .
Cc1noc(C)c1CSc1nnc(-c2ccccc2F)n1CCc1ccccc1 | 50% | -13% | -15% | -2 | 6% | 40µM*
CCOc1ccc(S(=O)(=O)NCCC(=O)N2CCN(c3ccc(OC)cc3)CC2)cc1 | ? | ? | 21µM* | -24 | ? | 45µM*
O=C1c2cccc(O)c2C(=O)c2c(O)cccc21 | . | . | . | . | ? | 7.9µM*
COc1ccc(/C=N/N2CCN(C)CC2)c(OC)c1OC | 26% | -1% | 0% | -3 | -2% | -37%
COC(=O)CCc1sc(NC2CCCCC2)nc1-c1ccc(OC)cc1 | ? | ? | -28% | -2 | ? | 13µM*
COc1ccc(NS(=O)(=O)c2cc(C(=O)N(C)CCc3ccccn3)ccc2Cl)cc1 | 67% | -13% | -1% | -8 | . | .
Cc1cccc(C(=O)NC(=S)Nc2ccc(Cc3ccncc3)cc2)c1 | -42% | ? | ? | 1 | ? | 32µM*
COc1ccc(-c2cc3ccccc3n2CC(O)CNCCO)cc1 (configuration not stated) | ? | 5µM* | -4% | -4 | 50µM* | 35µM*
O=S(=O)(c1ccccc1)c1nc(-c2ccc(Cl)cc2Cl)oc1N1CCCCCC1 | -22% | ? | . | . | ? | ?
Cc1ccc(C)n1-c1c(C(=O)NCCCN2CCN(c3ccc(F)cc3)CC2)sc2ncccc12 | -3%[57 µM] | 50µM* | . | . | ? | -45%[59 µM]
Cc1cccc(C(=O)OC(C)C(=O)NCC2CCCCC2)c1O (configuration not stated) | 43% | ? | -1% | 8 | 8% | 5%[2.33 µM]
O=C(Nc1ccc(S(=O)(=O)N2CCCCC2)cc1)c1ccc(=O)[nH]c1 | 22% | -10% | -16% | -20 | -1% | 14µM*
O=S(=O)(NCCCN1CCOCC1)c1ccc(Cl)s1 | 4% | -21%[11.4 µM] | 8.4µM* | -26 | -34% | 19%[59 µM]
